Resorufin autofl – qHTS Assay for Spectroscopic Profiling in Resorufin Spectral Region | Compound fluorescence, resorufin region 547/598 nm, buffer; active compounds read high | max dye-equivalent concentration, M | hit rate 0.04% among 59,000 | AID 588, 2007
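Intrinsic fluorescence profiled in the resorufin window (ex 547 nm, em 598 nm) after 15 min at room temperature in pH 8.0 Tris buffer (100 mM); responses normalized against a six-point resorufin standard series as dye-equivalent concentration.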
Texas Red fluor – qHTS Assay for Spectroscopic Profiling in Texas Red Spectral Region; Compound fluorescence, Texas Red channel, 547/618 nm; active compounds read high; max dye-equivalent concentration, M; hit rate 0.06% among 59,000; in the data active = max dye-equivalent concentration above about 10 nM; inconclusive = between about 1.1 nM and that limit
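Fluorescence at ex 547/em 618 nm, normalized against an on-plate Texas Red standard series to give dye-equivalent concentration per compound concentration. Buffer 100 mM Tris, pH 8.0; 15 min RT incubation before CCD imaging.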
Fluorescein autfl – qHTS Assay for Spectroscopic Profiling in Fluorescein Spectral Region; AID 593, 2007; max fluorescein-equivalent concentration, M; Compound autofluorescence, 480/540 nm, fluorescein-equivalent; active compounds read high; hit rate 0.91% among 59,000; in the data active = max fluorescein-equivalent concentration above about 10 nM; inconclusive = between about 1.1 nM and that limit
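First, buffer (100 mM Tris, pH 8.0) dispensed; second, compounds and fluorescein standards pinned in; third, 15 min room-temperature incubation; finally, imaging at ex 480 nm/em 540 nm. Fluorescence normalized against the six-point fluorescein curve.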
Rhodamine autofl – qHTS Assay for Spectroscopic Profiling in Rhodamine Spectral Region; max dye-equivalent concentration, M; hit rate 0.05% among 59,000; Rhodamine-region fluorescence, 547/598 nm, Tris buffer; active compounds read high; AID 594, 2007; in the data active = max dye-equivalent concentration above about 11 nM; inconclusive = between about 1.1 nM and that limit
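Compound fluorescence in 100 mM Tris, pH 8.0, read after 15 min at room temperature with 547 nm excitation and 598 nm emission. Output is dye-equivalent concentration from an on-plate rhodamine standard series.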
A647 fluor – qHTS Assay for Spectroscopic Profiling in A647 Spectral Region; AID 592, 2007; 59,000 tested, under 10 active; Compound fluorescence, A647 channel (570/671 nm), Tris buffer; max dye-equivalent concentration, M;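 also: values scaled relative to a standard on each plate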
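Fluorescence read (570 nm ex, 671 nm em) after 15 min RT incubation of compounds in 100 mM Tris buffer, pH 8.0; values expressed as dye-equivalent concentration against a six-point A647 standard series on each plate.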
A488 fluor – qHTS Assay for Spectroscopic Profiling in A488 Spectral Region; compound autofluorescence, A488 spectral region, dye equivalency; Compound Type: qHTS ECL - MLSMR; max dye equivalency, M; hit rate 0.1% among 59,000; AID 591, 2007
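Readout is A488 dye-equivalent concentration, calibrated by a per-plate six-point Alexa 488 series. Compounds in 100 mM Tris buffer pH 8.0 were incubated 15 min at room temperature. Plates were imaged using 480 nm excitation/540 nm emission filters.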
* marks the source's active call; other numbers are inactive results. Shown are actives, neighbours in structure and some others; about 0.95% of the full set was active somewhere. Unless noted, no rule for the calls is given here.

For O=C(c1ccco1)[C@@H]1[C@@H]2C(=O)N(c3ccc(F)cc3)C(=O)[C@@H]2C2c3ccccc3C=CN21 (stereo not given in full) the results were Resorufin autofl inactive, Texas Red fluor inconclusive, Fluorescein autfl 1.3e-08M*, Rhodamine autofl inactive, A647 fluor 5.7e-09 and A488 fluor inactive.
Cc1oc(C)c2c(=O)ccc3c(c12)OC(N)=C(C#N)C3c1ccccc1 (stereo not given) was read as Resorufin autofl inactive, Texas Red fluor inactive, Fluorescein autfl 1.1e-08M*, Rhodamine autofl inactive, A647 fluor 1e-09 and A488 fluor inactive.
NS(=O)(=O)c1cc2c(cc1Cl)=NC(CCC(=O)O)=NS=2(=O)O was read as Resorufin autofl inactive, Texas Red fluor inactive, Fluorescein autfl inactive, Rhodamine autofl inactive, A647 fluor 5.1e-08 and A488 fluor inactive.
Screening Cc1ccc(C2NC(=O)c3ccccc3N2)s1 (stereo not given) returned Resorufin autofl inactive, Texas Red fluor inconclusive, Fluorescein autfl inactive, Rhodamine autofl inactive, A647 fluor 2.4e-09 and A488 fluor inactive.
For COc1cccc2cc(-c3nc(-c4cccs4)cs3)c(=O)oc12 the results were Resorufin autofl inactive, Texas Red fluor inactive, Fluorescein autfl 2.4e-08M*, Rhodamine autofl inactive, A647 fluor 1e-09 and A488 fluor inactive.
`COc1cccc2c1C(=O)c1c(O)c3c(c(O)c1C2=O)C[C@](O)(C(=O)CO)C[C@H]3O[C@@H]1C[C@H](N)[C@H](O)[C@H](C)O1` gave Resorufin autofl 7.2e-08M*, Texas Red fluor 9.5e-08M*, Fluorescein autfl 3e-07M*, Rhodamine autofl 9.8e-08M*, A647 fluor 2.1e-08 and A488 fluor 1.3e-08M*.
Cc1ccc(S(=O)(=O)N2CCC(C(=O)Nc3nnc(C4CCCC4)s3)CC2)cc1 was read as Resorufin autofl inactive, Texas Red fluor inactive, Fluorescein autfl 1.2e-08M*, Rhodamine autofl inactive, A647 fluor 1.1e-09 and A488 fluor inactive.
For C[C@@]12CCC(=O)C=C1CC[C@@H]1[C@@H]2[C@H](O)C[C@]2(C)[C@@H]1CC[C@]2(O)C(=O)COC(=O)CCC(=O)O the results were Resorufin autofl inactive, Texas Red fluor inactive, Fluorescein autfl inconclusive, Rhodamine autofl inactive, A647 fluor 3.4e-09 and A488 fluor inactive.
COC(=O)N1CCC2(CCN(C(=O)Nc3ccc(OC)cc3)CC2)CC1 was read as Resorufin autofl inactive, Texas Red fluor inactive, Fluorescein autfl 1.5e-08M*, Rhodamine autofl inactive, A647 fluor 2.1e-08 and A488 fluor inactive.
`COc1cccc(Cn2c(=O)c(-c3cccc(C#N)c3)nc3cnc(Nc4ccccc4)nc32)c1` gave Resorufin autofl inactive, Texas Red fluor inactive, Fluorescein autfl 1.3e-08M*, Rhodamine autofl inactive, A647 fluor 3.1e-08 and A488 fluor inactive.
For CCNc1ncc2nc(-c3cn(C)c4ccccc34)c(=O)n(-c3ccccc3)c2n1 the results were Resorufin autofl inactive, Texas Red fluor inactive, Fluorescein autfl 1.1e-08M*, Rhodamine autofl inactive, A647 fluor 5.4e-09 and A488 fluor inactive.
COc1cccc2c1C(=O)c1c(O)c3c(c(O)c1C2=O)C[C@@](O)(C(=O)CO)C[C@@H]3O[C@H]1C[C@H](N)[C@H](O)[C@H](C)O1 was read as Resorufin autofl 7.6e-08M*, Texas Red fluor 8.3e-08M*, Fluorescein autfl 2.9e-07M*, Rhodamine autofl 8.7e-08M*, A647 fluor 4.6e-09 and A488 fluor 1.3e-08M*.
CCOn1c(=O)c(-c2ccc(OC)cc2)[n+]([O-])c2ccccc21 was read as Resorufin autofl inactive, Texas Red fluor inactive, Fluorescein autfl inactive, Rhodamine autofl inactive, A647 fluor 1e-09 and A488 fluor inactive.
`CC(C)c1nnc(NC(=O)CCC(=O)NCc2ccc3c(c2)OCO3)s1` gave Resorufin autofl inactive, Texas Red fluor inactive, Fluorescein autfl 1.3e-07M*, Rhodamine autofl inactive, A647 fluor 2.2e-09 and A488 fluor inconclusive.
For Nc1ncnc2c1ncn2[C@H]1O[C@@H](CO)[C@@H](O)[C@H]1N the results were Resorufin autofl inactive, Texas Red fluor inactive, Fluorescein autfl inconclusive, Rhodamine autofl inactive, A647 fluor 7.4e-09 and A488 fluor inactive.
Screening N[C@@H]1C=CC=C(C(=O)O)C1 returned Resorufin autofl inactive, Texas Red fluor inactive, Fluorescein autfl inconclusive, Rhodamine autofl inactive, A647 fluor 2.1e-09 and A488 fluor inactive.
`CCOc1cc(-c2ccc(N)c(OCC)c2)ccc1N` gave Resorufin autofl inactive, Texas Red fluor inactive, Fluorescein autfl 9.8e-08M*, Rhodamine autofl inactive, A647 fluor 1e-09 and A488 fluor inconclusive.
`COCCNC(=O)c1cc2c(=O)n3cccc(C)c3nc2n(Cc2ccncc2)c1=N` gave Resorufin autofl inactive, Texas Red fluor inactive, Fluorescein autfl inactive, Rhodamine autofl inactive, A647 fluor 1.6e-08 and A488 fluor inactive.
For Cc1ccc(N2C(=O)[C@@H]3[C@H](C2=O)C2CCCN2[C@@H]3C(=O)c2ccccc2)cc1 (stereo not given in full) the results were Resorufin autofl inactive, Texas Red fluor inactive, Fluorescein autfl inconclusive, Rhodamine autofl inactive, A647 fluor 3.4e-08 and A488 fluor inactive.
`CC(=O)[C@@H]1[C@@H]2C(=O)N(Cc3ccccc3)C(=O)[C@@H]2C2c3ccccc3C=CN21` (stereo not given in full) gave Resorufin autofl inactive, Texas Red fluor inactive, Fluorescein autfl 1.5e-08M*, Rhodamine autofl inactive, A647 fluor 4e-08 and A488 fluor inactive.
`Cc1c(CCC#N)c(N2CCN(C3CCCCC3)CC2)n2c(nc3ccccc32)c1C#N` gave Resorufin autofl inactive, Texas Red fluor inactive, Fluorescein autfl 1.1e-08M*, Rhodamine autofl inactive, A647 fluor 2e-09 and A488 fluor inactive.
Screening CC1=CC(=O)CC(C)(C)[C@@]1(O)/C=C\C(C)=C\C(=O)O returned Resorufin autofl inactive, Texas Red fluor inactive, Fluorescein autfl inconclusive, Rhodamine autofl inactive, A647 fluor 1.9e-08 and A488 fluor inactive.
For C=C[C@H]1CN2CC[C@@H]1C[C@@H]2[C@@H](O)c1ccnc2ccc(OC)cc12 the results were Resorufin autofl inactive, Texas Red fluor inactive, Fluorescein autfl inconclusive, Rhodamine autofl inactive, A647 fluor 4.8e-08 and A488 fluor inactive.
For CN[C@]1(C)[C@@H]2CC[C@@H](C2)C1(C)C the results were Resorufin autofl inactive, Texas Red fluor inactive, Fluorescein autfl inactive, Rhodamine autofl inactive, A647 fluor 2.5e-09 and A488 fluor inactive.

Source: PubChem BioAssay (National Center for Advancing Translational Sciences (NCATS))
